Measured values as given in PubChem BioAssay AID720519 (National Center for Advancing Translational Sciences (NCATS), 2013).
Records with an inconclusive call do not appear. Entries that show only a call come without a potency. Active and inactive are the calls of the source. The call rests on the fitted dose curve; in most records, active means well fitted activation curve with a large enough effect; inconclusive means small, poorly fitted or top-dose-only effect; inactive means flat fitted curve, though single readings scatter.

Assay: qHTS for Inhibitors of Cell Surface uPA Generation: Confirmatory Assay for Cherry-picked Compounds
Settings: cell surface uPA activity generation, qHTS confirmation; series mostly up to 115 µM
Outline: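 RAW 264.7 cells at 4000/well, incubated overnight, then treated with compounds. After 24 h at 37 C, viability was read by ATPlite luminescence. An increase in signal indicates blocked uPA-dependent LF entry.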
Potency means the concentration at half of the fitted maximal effect.

Row | SMILES | Potency
1 | Cc1ccc(NC(=O)CC2OC(=O)c3ccccc32)cc1S(=O)(=O)N1CCOCC1 (centres undefined) | inactive
2 | COc1ccc(S(=O)(=O)N2CCN(Cc3ccccc3)CC2)c(C)c1 | inactive
3 | CCC(C)C(NC(=O)c1ccccc1)C(=O)Nc1ccc(S(=O)(=O)Nc2cc(C)nc(C)n2)cc1 (centres undefined) | inactive
4 | CC(C)(C)OC(=O)N(Cc1ccccc1)Cc1ccccc1OCc1cccc(NC(=O)C2CC2)c1 | inactive
5 | O=C(NCc1ccccn1)C1CCN(C(=O)c2cc3sccc3n2Cc2ccc(F)cc2)CC1 | inactive
6 | S=C(Nc1ccccc1Cl)N1CCCC(c2ccccc2)=N1 | 13.1 µM (active)
7 | O=C(O)COc1ccccc1/C=N/NC(=O)CNC(=O)c1ccco1 | inactive
8 | CCOc1ccc(C(=O)NCC(=O)N2CCN(C/C=C/c3ccccc3)CC2)cc1OCC | inactive
9 | COc1cc(N/C(N)=N/c2nc(C)cc(C)n2)cc(OC)c1 | inactive
10 | COc1ccc(CC(=O)NNS(=O)(=O)c2ccccc2[N+](=O)[O-])cc1OC | inactive
11 | Cn1c(=O)c2c(ncn2CCO)n(C)c1=O | inactive
12 | CC(C)C1Oc2ccccc2N(CC(=O)NC2CCCCC2)C1=O (centres undefined) | 32.9 µM (active)
13 | O=C(CSc1ccc(Cl)cc1)N1CCCC1 | inactive
14 | CCn1c(SC(C)C(=O)NC2CCCC2)nc2cc(S(N)(=O)=O)ccc21 (centres undefined) | inactive
15 | C=CCOC(=O)C1=C(C)NC(C)=C(C(=O)OCC=C)C1c1cn(-c2ccccc2)nc1-c1ccco1 | inactive
16 | COC(=O)[C@]1(Cc2ccccc2)N[C@H](CN(C)C(=O)c2ccccc2)[C@@H]2C(=O)N(Cc3ccccc3)C(=O)[C@@H]21 | inactive
17 | Cc1oc(-c2ccccc2F)nc1CS(=O)(=O)CC(=O)NC1CCCC(C)C1C (centres undefined) | inactive
18 | CSCC[C@H](NC(=O)[C@H](Cc1ccccc1)n1c(=O)[nH]c2ccccc2c1=O)C(=O)N1CCC[C@H]1C(=O)O | inactive
19 | C[n+]1c2cc(N)ccc2cc2ccc(N)cc21 | inactive
20 | CC(OC(=O)c1cccc(-n2cnnn2)c1)C(=O)Nc1ccc(F)c(F)c1F (centres undefined) | inactive

Row | SMILES | Potency
21 | COc1ccc(CNC(=O)C2(CC3CC(c4ccccc4)=NO3)CCNCC2)cc1 (centres undefined) | inactive
22 | COc1cccc(CNC(=O)C2CCCN(S(=O)(=O)c3ccc4c(c3)C(C)(C)C(=O)N4C)C2)c1 (centres undefined) | inactive
23 | C=CCn1c(SCc2ccc(C(=O)NCCO)cc2)nc2ccccc2c1=O | inactive
24 | O=C(O)CCCC(=O)NCCCCc1ccccc1 | inactive
25 | CCN(CC(=O)Nc1c(F)cccc1F)C(=O)c1ccc(-c2ccc(C(C)=O)cc2)o1 | inactive
26 | CC1CCC(NC(=O)c2nn(C)c3c2CS(=O)(=O)c2ccccc2-3)CC1 (centres undefined) | inactive
27 | O=C(NCCCn1ccnc1)C(=O)NCC(c1cccnc1)N1CCN(c2ccc(F)cc2)CC1 (centres undefined) | inactive
28 | C[C@@H](C(=O)Nc1ccc2ccccc2c1)[C@@H]1C[C@@]1(C)[C@@H](NC(=O)c1cccnc1)c1ccccc1 | inactive
29 | Cc1cc(=O)[nH]c2c(C)cc(S(=O)(=O)Nc3ccc(O)cc3)cc12 | inactive
30 | Cc1ccc(NC(=O)CSc2nncn2N)cc1C | inactive
31 | CCCNC(=O)COc1coc(CN2CCN(c3ccccc3OC)CC2)cc1=O | inactive
32 | CCOC(=O)C1=C(C)N(Cc2ccccc2)C(=O)NC1c1ccc(OC)cc1 (centres undefined) | inactive
33 | COc1ccc(OC)c(S(=O)(=O)N2CCN(Cc3ccccc3)CC2)c1 | inactive
34 | COc1ccc2cc(CCNC(=O)c3ccc4c(c3)OCO4)c(=O)[nH]c2c1 | inactive
35 | OCCN(Cc1ccccc1)CC(O)COc1ccc2c(c1)OCO2 (centres undefined) | inactive
36 | COC(=O)C1=CN(Cc2ccc(F)cc2)C=C(C(=O)OC)C1c1ccc(O)c(OC)c1 | inactive
37 | CCn1c2ccccc2c2n[nH]c(=S)nc21 | inactive
38 | CCn1c(CNc2ccc(F)cc2)nnc1SCC(=O)Nc1ccccc1OC | inactive
39 | COc1ccc(NS(=O)(=O)c2c(C)n(C)c(=O)n(C)c2=O)cc1OC | inactive
